# The whole screen tested about 16,000 compounds, of which about 2,600 (16%) were called active. Inconclusive results (about 20%) are left out. These entries were drawn from the full list. Unmarked numbers belong to inactive results. Calls come from the whole dose curve; as a rule, active = well fitted curve in the direction sought with a large enough effect; inconclusive = small, poorly fitted or top-dose-only effect, or effect the other way; inactive = no such curve, though single readings can be large or run the other way.
# Molecular target: Cytochrome P450 2D6 (Homo sapiens) (UniProt P10635)
# Experiment: Cytochrome panel assay with activity outcomes
# Details: recombinant CYP, pro-luciferin dealkylation, luminescence, p450-cyp2d6; series mostly up to 57.1 µM; activity, negative = inhibition: at the top concentration
# % is set by controls: 0 for no effect and ±100 for the full control effect.
# Sequence of Cytochrome P450 2D6 (Homo sapiens) (P10635 whole entry, looked up): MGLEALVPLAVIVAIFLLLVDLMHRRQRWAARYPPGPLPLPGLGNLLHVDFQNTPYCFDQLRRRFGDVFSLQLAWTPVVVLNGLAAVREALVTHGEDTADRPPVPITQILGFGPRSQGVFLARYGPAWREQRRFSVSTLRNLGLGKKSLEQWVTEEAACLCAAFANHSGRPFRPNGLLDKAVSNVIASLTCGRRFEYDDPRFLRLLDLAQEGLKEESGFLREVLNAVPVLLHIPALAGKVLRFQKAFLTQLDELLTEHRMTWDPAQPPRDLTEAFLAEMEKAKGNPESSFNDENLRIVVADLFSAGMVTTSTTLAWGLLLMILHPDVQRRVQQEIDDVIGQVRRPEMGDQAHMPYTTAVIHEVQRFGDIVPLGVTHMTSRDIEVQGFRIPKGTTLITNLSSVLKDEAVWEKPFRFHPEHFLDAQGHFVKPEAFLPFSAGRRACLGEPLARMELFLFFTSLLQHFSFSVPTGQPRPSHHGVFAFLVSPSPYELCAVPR
Structure (SMILES),AC50,"activity, negative = inhibition"
Cc1ccc(/C=N/n2cnnc2)s1,,-11.6%
CO[C@@H]1COC(=O)[C@H](C)NC(=O)[C@@H](C)COC(=O)CCC[C@H]1C,,8.56% [at 11.4 µM]
CCOC(=O)Nc1nc(-c2ccccc2)c(C)s1,,1.52% [at 11.4 µM]
CO[C@H]1COC(=O)[C@H]2CCCN2C(=O)[C@@H](C)COC(=O)C/C=C\[C@@H]1C,,19.9% [at 11.4 µM]
CN(CC(=O)O)Cc1c(O)c(Cl)cc(Cl)c1Cl,,8.14% [at 11.4 µM]
Cc1cccc(N/C(=N\S(=O)(=O)c2ccccc2)C(F)(F)F)c1,,4.65%
NCC[C@H](N)C(=O)O,,6.66% [at 11.4 µM]
O=C(Cc1c[nH]c2ccccc12)OCC(=O)c1ccccc1,,-28.2%
CCOC(=O)N/N=C/c1ccccc1F,,-9.33%
C#C[C@@]1(OC(C)=O)CC[C@@H]2[C@@H]3CCC4=C[C@@H](OC(C)=O)CC[C@H]4[C@H]3CC[C@]21C,,-7.92% [at 25.6 µM]
Cc1cc(C)c(S(=O)(=O)N2CCCCC2)c(C)c1N(C)S(=O)(=O)c1ccccc1,,-13.5%
C[n+]1cccc(CNC(=O)/C=N/O)c1,,31.9%
O=C(c1cc(-c2ccco2)on1)N1CCOCC1,,-7.84%
O=C(c1cnccn1)N1CCC2(CC1)CN(c1ccncc1)C2,,-4.27%
Cc1ccc(C)c(CN2C(=O)C3CCCN3c3ccc(C#N)cc32)c1 (stereo not given),,-24.5%
CCCCN(CC)S(=O)(=O)N1CCC(C(=O)NCCCN2CCOCC2)CC1,,-4.19%
CN(C)CCCN1c2ccc3ccccc3c2Sc2cccc(Cl)c21,501 nM (active),
CCOCCCn1cnc2c(c1=O)c1nc3ccccc3nc1n2-c1ccccc1,,-6.76%
O=c1cc(N2CCN(c3cccc(Cl)c3)CC2)[nH]c(=O)n1C1CCCCC1,,-5.39%
N[C@@H](CC1=CS(=O)(=O)c2ccc(Cl)cc21)C(=O)O,,-13.3% [at 11.4 µM]
CN(C)CCCN1c2ccccc2C(C)(C)c2ccccc21,3980 nM (active),
CSc1ccc(NC(=O)NCCN2CCc3ccccc3C2)cc1,5010 nM (active),
COC(=O)N1CCC2(CC1)CCN(c1cccc(-c3ccccc3)c1)CC2,,-12.4%
COc1ccc(C2CC(=O)c3cnc(Nc4cc(C)cc(C)c4)nc3C2)cc1 (stereo not given),,-11.6%
Cc1nn(C)c(Cl)c1S(=O)(=O)N[C@@H](c1ccccc1)[C@]1(C)C[C@H]1[C@@H](C)C(=O)Nc1ccc2ccccc2c1,,6.42%

Structure (SMILES),AC50,"activity, negative = inhibition"
Cc1cccc2sc(NC(=O)C3c4ccccc4Oc4ccccc43)nc12,,-27%
CCOC(=O)N/N=C1/C[C@@H](O)[C@@H](O)[C@@H]2[C@@H]3C(=O)N(CC)C(=O)[C@H]3CC[C@@H]12,,7.29% [at 11.4 µM]
Cc1ccc(-c2nnc(-c3ccc(NC(=O)c4cccs4)cc3)o2)cc1,,0.249%
Nc1c(-c2cccs2)cnn1-c1nc(-c2ccc(Cl)cc2Cl)cs1,,-4.88%
O=C1c2ccccc2-c2ccc(NC(=O)[C@H]3CCCC[C@@H]3C(=O)O)cc21,,-8.68% [at 11.4 µM]
O=S(=O)(N/N=C\c1cn(-c2ccccc2)nc1-c1ccccc1)c1ccccc1,112 nM (active),
CCn1ncc(/C=C/C(=O)NCc2cn(C)nc2C)c1C,,12.8%
CN(C)Cc1ccccc1-c1nccc(NC2CC2)n1,631 nM (active),
O=[N+]([O-])c1cc(C(F)(F)F)ccc1NCCCCNS(=O)(=O)c1ccc2ccccc2c1,,-21.4%
CCC(C)C1NC(=S)N(C2CCCCC2)C1=O (stereo not given),,11.4%
Cc1ccccc1CS(=O)(=O)CCC(=O)NCCCN1CCN(c2ccccc2F)CC1,3550 nM (active),
CC(C)(C)c1nc(SCC(=O)Nc2ccc(N3CCOCC3)cc2)c2ccccc2n1,,-6.23%
COc1cccc(CN2CCN(Cc3cc(OC)c(OC)cc3[N+](=O)[O-])CC2)c1,224 nM (active),
Cc1nonc1NC(=O)N1CCCC1,,6.35%
C[C@H]1CC[C@H]2C(=O)N3[C@H](c4ccc(Br)cc4)[C@@H](C)CC[C@H]3C(=O)N2[C@@H]1c1ccc(Br)cc1,,-7.03% [at 11.4 µM]
Cc1ncc(CSC(=N)N)n1Cc1ccccc1,,-11.5% [at 11.4 µM]
CC(C)c1cc(C(F)(F)F)nc(NNc2nc(C(C)C)cc(C(F)(F)F)n2)n1,126 nM (active),
CC1=CC(=O)C=CC1(C)C(Cl)(Cl)Cl (stereo not given),,-29%
CC1(C)Cc2ccccc2C(N/N=C/c2cccc(F)c2)=N1,11200 nM (active),
CC(C)OC(=O)CN1CCN(C2c3ccccc3-c3ccccc32)CC1,251 nM (active),
O=c1cc(CO)oc(CN2CCCC2)c1O,,-7.9%
O=C(c1ccco1)N1CCN(C(=O)C2(S(=O)(=O)c3ccc(Cl)cc3)CC2)CC1,,-9.48%
CCc1ccc(OCC(=O)Nc2ccc(-c3nc4ccccc4o3)c(O)c2)cc1,,13%
CCCC[C@@H]1CN2[C@H](c3ccc(Br)cc3)[C@@H](C)CC[C@H]2C(=O)O1,,-5.55% [at 11.4 µM]
Cc1ccc(Cn2cnc3c(nnn3Cc3ccc(Cl)cc3)c2=O)cc1,,11.9%

# Reference: PubChem BioAssay AID1851 (National Center for Advancing Translational Sciences (NCATS), 2009)
